# According to the supplement of paper PMC3545927:
# Some of the results follow. The hit rate among all sequences tested is not known here.
# Target: furin, P09958
# Test: furin cleavage Z-score vs untreated control; higher = more cleavage, active = 3.5 or more, inactive = 1 or less, 8 variable residues between constant flanks
# Method in brief: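 Furin-free reactions served as the baseline for the cleavage Z-score, which is the log read count lowess-adjusted and scaled by median absolute deviation. Counts came from released DNA, adapter-tagged by PCR and sequenced. Purified furin had cut 8-mer peptides fused to a cDNA oligonucleotide on magnetic beads during 7.5, 15 or 30 min at 1:10 enzyme:substrate.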
# 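Also: purified furin at 1:10 enzyme:substrate in 50 mM HEPES pH 7.5.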
# Chain of furin, P09958 (P09958 whole entry): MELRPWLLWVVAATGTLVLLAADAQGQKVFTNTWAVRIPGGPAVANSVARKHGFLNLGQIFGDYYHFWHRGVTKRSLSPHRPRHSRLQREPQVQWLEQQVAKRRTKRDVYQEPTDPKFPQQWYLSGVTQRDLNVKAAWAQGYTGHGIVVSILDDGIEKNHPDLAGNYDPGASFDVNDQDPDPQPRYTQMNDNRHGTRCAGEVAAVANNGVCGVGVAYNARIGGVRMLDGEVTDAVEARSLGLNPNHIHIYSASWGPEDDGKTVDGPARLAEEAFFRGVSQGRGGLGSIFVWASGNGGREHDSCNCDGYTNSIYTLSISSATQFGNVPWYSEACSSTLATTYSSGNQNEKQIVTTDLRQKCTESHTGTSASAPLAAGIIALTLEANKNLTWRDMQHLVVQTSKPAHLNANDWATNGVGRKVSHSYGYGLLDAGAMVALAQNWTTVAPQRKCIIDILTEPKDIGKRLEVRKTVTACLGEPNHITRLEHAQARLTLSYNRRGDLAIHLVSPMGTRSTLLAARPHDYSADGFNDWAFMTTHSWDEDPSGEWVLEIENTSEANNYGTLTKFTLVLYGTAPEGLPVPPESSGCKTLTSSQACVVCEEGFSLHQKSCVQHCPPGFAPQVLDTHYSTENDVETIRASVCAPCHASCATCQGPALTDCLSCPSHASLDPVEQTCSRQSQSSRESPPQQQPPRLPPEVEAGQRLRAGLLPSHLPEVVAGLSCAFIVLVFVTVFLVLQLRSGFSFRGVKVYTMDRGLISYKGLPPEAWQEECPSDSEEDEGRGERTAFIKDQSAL
Sequence,furin cleavage Z-score (7.5 min),furin cleavage Z-score (15 min),furin cleavage Z-score (30 min)
CAEHVVCCSMAGNASASA [HC2135],0.471 (inactive),-0.688 (inactive),1.47
CAVVCCSMSTAGNASASA [HC2098],0.887 (inactive),-0.156 (inactive),0.445 (inactive)
CALAFRRRRDAGNASASA [FS-346],7.62 (active),8.27 (active),6.14 (active)
CAGRPRRRRDAGNASASA [FS-432],11.8 (active),13.5 (active),9.18 (active)
CAWAHNGLRDAGNASASA [HC640],0.594 (inactive),0.97 (inactive),-0.0784 (inactive)
CAGRPRSRKIAGNASASA [FS-657],-0.514 (inactive),-1.38 (inactive),0.291 (inactive)
CAYGCRRRRDAGNASASA [FS-737],9.65 (active),10.6 (active),8.47 (active)
CATTDRRRRDAGNASASA [FS-101],9.9 (active),8.9 (active),5.67 (active)
CAEVPCHRPCAGNASASA [HC2420],0.0318 (inactive),0.651 (inactive),0.47 (inactive)
CAIMFAPTLWAGNASASA [HC1577],-1.61 (inactive),-2.05 (inactive),0.617 (inactive)
CASPVFTDNSAGNASASA [HC764],-0.427 (inactive),0.197 (inactive),-1.76 (inactive)
CAAWDMMMNWAGNASASA [HC320],1.05,0.73 (inactive),-0.468 (inactive)
CAPEECSQHLAGNASASA [HC1679],1.99,1.43,0.965 (inactive)
CAGEIPFYGKAGNASASA [HC846],1.57,-1.54 (inactive),-0.341 (inactive)
CAIEANLLWRAGNASASA [HC1274],0.45 (inactive),0.419 (inactive),0.862 (inactive)
CASASRGPRSAGNASASA [FS-1078],4.05 (active),4.67 (active),4.87 (active)
CAVGKRQPRSAGNASASA [FS-1176],10.8 (active),10.9 (active),8.62 (active)
CARAERGPRSAGNASASA [FS-1058],3.99 (active),4.52 (active),4.09 (active)
CAAKARGPRSAGNASASA [FS-745],11 (active),9.83 (active),7.42 (active)
CAREYRGQRSAGNASASA [FS-705],-0.292 (inactive),2.01,0.594 (inactive)
CAATPPGSVTAGNASASA [HC835],-1.05 (inactive),-0.0418 (inactive),-0.602 (inactive)
CAFVGAGLAGAGNASASA [HC1075],-0.934 (inactive),-0.739 (inactive),-0.847 (inactive)

Sequence,furin cleavage Z-score (7.5 min),furin cleavage Z-score (15 min),furin cleavage Z-score (30 min)
CAVVCCSFSYAGNASASA [HC2047],0.639 (inactive),-0.617 (inactive),-0.397 (inactive)
CATKLLLAVFAGNASASA [HC605],1.92,3.24,0.635 (inactive)
CASTPCSAHMAGNASASA [HC2566],-0.903 (inactive),0.0563 (inactive),1.83
CAAMTPTVATAGNASASA [HC281],0.668 (inactive),1.6,-0.149 (inactive)
CAQTSRSNRFAGNASASA [FS-852],0.217 (inactive),-0.984 (inactive),0.464 (inactive)
CATHSIKKRSAGNASASA [FS-1574],8.84 (active),7.91 (active),7.4 (active)
CAERHRQTRSAGNASASA [FS-763],6.53 (active),6.61 (active),4.64 (active)
CAQTSRNTRSAGNASASA [FS-184],9.04 (active),11.5 (active),9.02 (active)
CASASHKKRSAGNASASA [FS-867],3,2.31,3.6 (active)
CASVCCSMSYAGNASASA [HC1997],-0.28 (inactive),-0.316 (inactive),-0.657 (inactive)
CAAREVPCHRAGNASASA [HC2423],0.147 (inactive),1.34,1.67
CAPGAKQNVQAGNASASA [HC363],-0.22 (inactive),-0.957 (inactive),-0.643 (inactive)
CASCGGVVLVAGNASASA [HC569],-1.44 (inactive),-0.138 (inactive),-1.42 (inactive)
CAQLLRRLHQAGNASASA [HC1138],-0.809 (inactive),0.744 (inactive),0.327 (inactive)
CAFLSRRRRAAGNASASA [FS-326],8.63 (active),7.91 (active),6.71 (active)
CACLSRRRRAAGNASASA [FS-582],9.75 (active),10.1 (active),8.23 (active)
CAHRSVRRRAAGNASASA [FS-798],4.59 (active),5.95 (active),5.68 (active)
CAQLLRRRRAAGNASASA [FS-1475],5.21 (active),3.72 (active),3.69 (active)
CASLLRERRAAGNASASA [FS-1613],-0.33 (inactive),1.11,0.57 (inactive)
CAEVVTSKWVAGNASASA [HC2214],-0.244 (inactive),-0.0853 (inactive),-0.758 (inactive)
CAWVAMTPTVAGNASASA [HC280],-0.409 (inactive),1.35,0.148 (inactive)
